Results from the supplement of paper PMC6555819.

Tests used:
Experiment in all cases: PBM binding z-score (relative to random genomic background probes); higher = stronger binding; sequences stand for … in GC…GCGATTGACAGCGTAGAATGAAGG
[1] = tested on: RARb homodimer (NR concentration 270 nM)
Summary of the method: (§1)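 For binding z-scores, the reference was random background probes on custom Agilent 4×180K protein-binding microarrays. These arrays were incubated 1 h with ligand-free nuclear receptor dimers in PBS pH 7.4, 2% milk, 0.02% Triton X-100, 1 mM DTT, 0.2 mg/mL BSA and 0.4 mg/ml salmon testes DNA. Fluorescence was scanned after antibody detection of each partner (one per run) and regression-normalized.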

[2] = tested on: RARg:RXRa (NR concentration 270 nM, RXRa partner concentration 90 nM)
Summary of the method: as §1

[3] = tested on: RARg homodimer (NR concentration 270 nM)
Summary of the method: as §1

[4] = tested on: RXRa DBDmut IVT, anti-RXR (DBD mutation: RXRa K156A/R161A, NR concentration 90 nM)
Summary of the method: as §1

[5] = tested on: RXRa homodimer (NR concentration 180 nM)
Summary of the method: as §1

[6] = tested on: THRa:RXRa (NR concentration 90 nM, RXRa partner concentration 90 nM)
Summary of the method: as §1

[7] = tested on: THRa homodimer (NR concentration 90 nM)
Summary of the method: as §1

[8] = tested on: VDR homodimer (NR concentration 270 nM)
Summary of the method: as §1

Sequence	PBM binding z-score [1]	PBM binding z-score [2]	PBM binding z-score [3]	PBM binding z-score [4]	PBM binding z-score [5]	PBM binding z-score [6]	PBM binding z-score [7]	PBM binding z-score [8]
TCTACTAGTTGAAGGGCAACCGACGAGTCCGTTT	0.815	0.16	0.311	1.11	0.353	-0.216	-0.254	0.707
CCATACGGGTCACTGACAGGTTATAGCATTTGGA	3.06	5.82	4.78	1.24	5.32	2.84	-0.0458	1.3
CAAACTAGGTCAAAGGTGAAAGTCGAGCCAACCA	3.44	6.43	4.84	2.14	7.81	3.65	1.03	1.05
CCTATTAGTTGACCGTAAGGGCAACCGAAGCTCG	2.75	1.73	1.51	0.339	0.616	2.29	1.78	1.06
CCTACTGGGCCACGAAAGGTCATTGAATCAGTGA	4.71	4.78	4.92	0.485	5.26	3.64	0.999	1.9
GCGTCTGGGGCAAAGCAGGTTACCATAAGGTTGG	1.13	0.435	0.815	-0.387	0.339	3.04	0.0693	-0.358
CCTACTGGGCCATCATGTCATTGATATCAACGTT	0.671	0.216	0.415	-0.152	-0.104	0.045	0.122	-0.253
